# For some assays here: Results with a measured potency or affinity are listed apart.
# What was measured:
# Set-up in all cases: scale not given: direction of the effect not stated beside the values
# [1] = biological target: Protein translocase subunit SecA (Escherichia coli (strain K12)) (UniProt P10408); assay: Assay to Identify E. coli SecA ATPase Inhibitors; type: functional; conditions: 30 µM
# [2] = biological target: T1, Ubiquitin-activating enzyme e1, putative (Leishmania donovani (strain BPK282A1)) (UniProt E9BSI1); assay: Leishmania donovani Ubiquitin Activating Enzyme (LdE1); type: functional; conditions: 30 µM
# T1 sequence (whole entry): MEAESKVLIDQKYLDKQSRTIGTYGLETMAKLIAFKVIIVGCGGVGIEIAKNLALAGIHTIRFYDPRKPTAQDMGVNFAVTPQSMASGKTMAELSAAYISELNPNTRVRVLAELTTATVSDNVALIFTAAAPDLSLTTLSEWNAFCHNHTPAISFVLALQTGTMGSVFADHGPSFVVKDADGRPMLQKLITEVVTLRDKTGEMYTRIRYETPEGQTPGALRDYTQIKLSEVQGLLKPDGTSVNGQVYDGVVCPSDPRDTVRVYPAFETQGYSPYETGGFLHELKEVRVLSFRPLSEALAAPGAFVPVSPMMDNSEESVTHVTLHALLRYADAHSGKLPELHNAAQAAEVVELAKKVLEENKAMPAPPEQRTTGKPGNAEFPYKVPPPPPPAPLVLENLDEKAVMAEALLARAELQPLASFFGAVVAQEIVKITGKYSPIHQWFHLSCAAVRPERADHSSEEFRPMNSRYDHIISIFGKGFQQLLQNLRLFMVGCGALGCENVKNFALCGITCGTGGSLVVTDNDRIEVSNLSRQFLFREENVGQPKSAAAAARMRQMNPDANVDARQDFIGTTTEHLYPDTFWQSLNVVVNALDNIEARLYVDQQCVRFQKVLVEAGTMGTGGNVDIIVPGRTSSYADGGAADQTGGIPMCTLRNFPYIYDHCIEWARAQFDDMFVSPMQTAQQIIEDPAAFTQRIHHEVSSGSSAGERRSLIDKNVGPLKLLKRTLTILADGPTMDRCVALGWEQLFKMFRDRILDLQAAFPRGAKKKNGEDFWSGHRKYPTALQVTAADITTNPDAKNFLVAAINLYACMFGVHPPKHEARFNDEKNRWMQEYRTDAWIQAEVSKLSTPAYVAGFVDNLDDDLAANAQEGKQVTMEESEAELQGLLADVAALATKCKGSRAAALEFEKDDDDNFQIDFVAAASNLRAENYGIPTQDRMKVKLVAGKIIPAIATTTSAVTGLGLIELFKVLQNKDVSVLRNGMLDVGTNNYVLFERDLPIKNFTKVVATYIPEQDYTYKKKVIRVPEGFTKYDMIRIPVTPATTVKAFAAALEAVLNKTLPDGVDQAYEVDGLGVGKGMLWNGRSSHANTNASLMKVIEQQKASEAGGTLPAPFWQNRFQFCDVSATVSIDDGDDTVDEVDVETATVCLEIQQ
# [3] = biological target: AMP-activated protein kinase, AMPK (Homo sapiens) (UniProt P54646+O43741+P54619+Q9UGJ0+Q9Y478+Q13131+Q9UGI9); assay: AMP-dependent Kinase enzyme assay. An in vitro enzyme assay that detects ADP turnover that is directly proportional to AMPK activity. This uses naive AMPK that is activated during the assay with MK-8722; type: functional; conditions: 30 µM
# [4] = biological target: Sialic acid-binding Ig-like lectin 9 (Homo sapiens) (UniProt Q9Y336); assay: Hs-Siglec9 ALPHAscreen SOP 20170721; conditions: 10 µM
# Trypanosoma cruzi = assay: Trypanosoma cruzi phosphomannomutase and mannose-1-phosphate guanylyltransferase assay; type: functional; conditions: 10 µM
# [5] = biological target: T2, Arginase-2, mitochondrial (Homo sapiens) (UniProt P78540); assay: in vitro enzyme assay to detect the production of urea directly proportional to the activity of Arginase II; type: functional; conditions: 33.3 µM; also: in the data most compounds retested in dose-response had high values
# T2 sequence (whole entry): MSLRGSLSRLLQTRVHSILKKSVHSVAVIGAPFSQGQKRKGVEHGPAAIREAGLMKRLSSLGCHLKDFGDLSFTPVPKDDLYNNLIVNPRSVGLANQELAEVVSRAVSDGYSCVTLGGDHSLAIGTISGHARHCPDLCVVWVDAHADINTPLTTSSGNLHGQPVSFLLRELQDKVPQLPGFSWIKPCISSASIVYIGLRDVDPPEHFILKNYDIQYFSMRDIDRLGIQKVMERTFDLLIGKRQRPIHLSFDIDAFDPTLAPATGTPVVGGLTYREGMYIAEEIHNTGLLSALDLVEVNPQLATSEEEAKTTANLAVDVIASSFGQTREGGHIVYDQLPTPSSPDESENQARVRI
# [6] = biological target: T3, Proteasome subunit beta (Trypanosoma cruzi) (UniProt O96673); assay: Trypanosoma cruzi proteasome chymotrypsin-like activity (TcProtChymo) assay.; also: in the data most compounds retested in dose-response had high values; type: functional; conditions: 9.37 µM
# T3 sequence (whole entry): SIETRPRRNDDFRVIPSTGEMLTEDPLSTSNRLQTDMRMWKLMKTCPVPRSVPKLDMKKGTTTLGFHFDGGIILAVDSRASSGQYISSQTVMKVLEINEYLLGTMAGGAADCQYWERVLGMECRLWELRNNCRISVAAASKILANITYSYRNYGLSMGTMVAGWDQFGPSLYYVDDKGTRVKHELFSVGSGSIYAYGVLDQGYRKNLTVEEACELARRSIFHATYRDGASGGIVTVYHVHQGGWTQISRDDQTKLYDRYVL
# Homo sapiens = organism: Homo sapiens; assay: To identify inhibition of the IFN signalling (Jak-Stat) pathway via expression of an eGFP reporter gene under the control of an IFN-stimulated response element (ISRE) containing MxA promoter.; type: functional; conditions: 30 µM
# [7] = biological target: T4, Tyrosyl-tRNA synthetase, putative (Trypanosoma cruzi (strain CL Brener)) (UniProt Q4DSP6); assay: Trypanosoma cruzi tyrosyl tRNA synthetase (TcYRS) _High Tyrosine SOP; type: functional; conditions: 30 µM; also: in the data most compounds retested in dose-response had high values
# T4 sequence (whole entry): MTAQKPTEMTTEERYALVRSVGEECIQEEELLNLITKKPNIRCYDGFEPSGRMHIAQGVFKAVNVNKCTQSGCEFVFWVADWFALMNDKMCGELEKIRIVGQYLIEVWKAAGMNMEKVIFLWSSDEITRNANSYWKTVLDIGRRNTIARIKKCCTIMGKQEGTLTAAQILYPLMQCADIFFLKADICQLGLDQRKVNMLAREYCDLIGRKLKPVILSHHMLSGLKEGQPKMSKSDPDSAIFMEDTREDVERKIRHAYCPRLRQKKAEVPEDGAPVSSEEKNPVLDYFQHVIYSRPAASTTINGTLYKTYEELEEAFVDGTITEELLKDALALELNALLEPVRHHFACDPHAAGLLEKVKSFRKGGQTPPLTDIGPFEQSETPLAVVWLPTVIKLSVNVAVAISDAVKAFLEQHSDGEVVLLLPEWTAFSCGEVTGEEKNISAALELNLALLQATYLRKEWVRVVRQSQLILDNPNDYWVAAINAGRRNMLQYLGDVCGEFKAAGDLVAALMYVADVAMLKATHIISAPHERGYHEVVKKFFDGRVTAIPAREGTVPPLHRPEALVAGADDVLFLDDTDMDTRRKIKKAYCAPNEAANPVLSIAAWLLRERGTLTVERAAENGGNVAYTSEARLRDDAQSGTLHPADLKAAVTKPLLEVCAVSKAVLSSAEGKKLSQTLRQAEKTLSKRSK
# [8] = biological target: T4, Tyrosyl-tRNA synthetase, putative (Trypanosoma cruzi (strain CL Brener)); assay: Trypanosoma cruzi tyrosyl tRNA synthetase (TcYRS) SOP; type: functional; conditions: 30 µM
# [9] = biological target: Chromo domain-containing protein 1 (Saccharomyces cerevisiae (strain ATCC 204508 / S288c) (Baker's yeast)) (UniProt P32657); assay: ScCHD-1 Enzyme Inhibition Assay; type: functional; conditions: 30 µM; also: in the data most compounds retested in dose-response had high values
# Sequence of Chromo domain-containing protein 1 (Saccharomyces cerevisiae (strain ATCC 204508 / S288c) (Baker's yeast)) (P32657 whole entry, the tested form may be a part): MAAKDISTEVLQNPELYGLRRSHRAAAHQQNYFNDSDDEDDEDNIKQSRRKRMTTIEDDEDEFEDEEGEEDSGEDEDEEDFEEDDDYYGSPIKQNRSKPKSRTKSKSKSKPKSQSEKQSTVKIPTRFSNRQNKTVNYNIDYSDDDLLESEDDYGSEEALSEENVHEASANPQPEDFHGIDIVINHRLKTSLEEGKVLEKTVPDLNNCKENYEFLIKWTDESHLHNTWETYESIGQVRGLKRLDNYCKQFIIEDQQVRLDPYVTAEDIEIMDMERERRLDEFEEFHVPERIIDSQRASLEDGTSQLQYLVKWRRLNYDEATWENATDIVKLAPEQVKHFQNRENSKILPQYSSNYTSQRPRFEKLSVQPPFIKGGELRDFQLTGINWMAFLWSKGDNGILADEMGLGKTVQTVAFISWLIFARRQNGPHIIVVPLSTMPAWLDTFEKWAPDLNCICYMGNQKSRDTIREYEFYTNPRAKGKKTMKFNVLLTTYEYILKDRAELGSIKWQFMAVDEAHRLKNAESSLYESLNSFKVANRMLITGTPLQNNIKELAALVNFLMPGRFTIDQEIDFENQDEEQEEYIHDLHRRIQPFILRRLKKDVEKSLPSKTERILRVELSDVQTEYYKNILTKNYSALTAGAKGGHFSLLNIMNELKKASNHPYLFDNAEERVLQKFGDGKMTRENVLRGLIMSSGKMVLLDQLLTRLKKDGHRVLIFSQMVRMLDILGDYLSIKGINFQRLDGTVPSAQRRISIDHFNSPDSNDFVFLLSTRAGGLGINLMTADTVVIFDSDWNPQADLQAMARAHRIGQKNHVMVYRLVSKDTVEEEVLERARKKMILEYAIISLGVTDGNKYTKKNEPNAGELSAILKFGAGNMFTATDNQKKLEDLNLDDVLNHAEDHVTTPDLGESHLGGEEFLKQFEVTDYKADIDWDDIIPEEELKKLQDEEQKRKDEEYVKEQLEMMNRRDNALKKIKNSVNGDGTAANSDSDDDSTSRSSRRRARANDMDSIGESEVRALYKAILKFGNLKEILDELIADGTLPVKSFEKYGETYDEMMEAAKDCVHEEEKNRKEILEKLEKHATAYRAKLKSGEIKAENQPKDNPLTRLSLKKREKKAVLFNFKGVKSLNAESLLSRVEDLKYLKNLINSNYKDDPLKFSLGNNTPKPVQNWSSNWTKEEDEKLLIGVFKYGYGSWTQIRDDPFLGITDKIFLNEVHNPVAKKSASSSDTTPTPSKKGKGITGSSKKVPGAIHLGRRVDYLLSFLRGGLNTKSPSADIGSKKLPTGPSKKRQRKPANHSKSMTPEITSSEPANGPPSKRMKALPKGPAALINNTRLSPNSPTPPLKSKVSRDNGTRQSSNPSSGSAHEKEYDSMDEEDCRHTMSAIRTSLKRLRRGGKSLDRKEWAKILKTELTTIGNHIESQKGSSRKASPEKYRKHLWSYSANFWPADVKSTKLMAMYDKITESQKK
# Sequence of Protein translocase subunit SecA (Escherichia coli (strain K12)) (P10408 whole entry): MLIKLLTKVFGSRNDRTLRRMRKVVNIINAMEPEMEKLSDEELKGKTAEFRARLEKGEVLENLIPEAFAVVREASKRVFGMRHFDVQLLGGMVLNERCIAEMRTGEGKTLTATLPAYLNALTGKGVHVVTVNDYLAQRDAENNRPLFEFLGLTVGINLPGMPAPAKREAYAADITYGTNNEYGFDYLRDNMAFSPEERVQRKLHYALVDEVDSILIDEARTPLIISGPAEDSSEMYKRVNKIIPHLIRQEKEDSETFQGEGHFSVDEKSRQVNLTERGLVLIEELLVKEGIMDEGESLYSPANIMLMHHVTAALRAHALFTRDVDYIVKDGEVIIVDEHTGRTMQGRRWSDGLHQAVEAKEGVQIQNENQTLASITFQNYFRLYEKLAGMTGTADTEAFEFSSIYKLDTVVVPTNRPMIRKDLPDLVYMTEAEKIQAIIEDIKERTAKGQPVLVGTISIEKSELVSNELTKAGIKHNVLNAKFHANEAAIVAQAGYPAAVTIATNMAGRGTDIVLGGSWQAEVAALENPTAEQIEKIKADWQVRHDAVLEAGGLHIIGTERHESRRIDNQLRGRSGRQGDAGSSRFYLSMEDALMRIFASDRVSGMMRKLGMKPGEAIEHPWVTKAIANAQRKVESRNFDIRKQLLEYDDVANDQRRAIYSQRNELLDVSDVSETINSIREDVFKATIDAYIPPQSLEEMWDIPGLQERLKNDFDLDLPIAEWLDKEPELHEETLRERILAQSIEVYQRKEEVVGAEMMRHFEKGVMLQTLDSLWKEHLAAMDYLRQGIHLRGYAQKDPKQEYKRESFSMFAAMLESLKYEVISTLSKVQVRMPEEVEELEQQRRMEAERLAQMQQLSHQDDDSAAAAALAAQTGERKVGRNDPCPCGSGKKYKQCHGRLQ
# Sequence of Sialic acid-binding Ig-like lectin 9 (Homo sapiens) (Q9Y336 whole entry): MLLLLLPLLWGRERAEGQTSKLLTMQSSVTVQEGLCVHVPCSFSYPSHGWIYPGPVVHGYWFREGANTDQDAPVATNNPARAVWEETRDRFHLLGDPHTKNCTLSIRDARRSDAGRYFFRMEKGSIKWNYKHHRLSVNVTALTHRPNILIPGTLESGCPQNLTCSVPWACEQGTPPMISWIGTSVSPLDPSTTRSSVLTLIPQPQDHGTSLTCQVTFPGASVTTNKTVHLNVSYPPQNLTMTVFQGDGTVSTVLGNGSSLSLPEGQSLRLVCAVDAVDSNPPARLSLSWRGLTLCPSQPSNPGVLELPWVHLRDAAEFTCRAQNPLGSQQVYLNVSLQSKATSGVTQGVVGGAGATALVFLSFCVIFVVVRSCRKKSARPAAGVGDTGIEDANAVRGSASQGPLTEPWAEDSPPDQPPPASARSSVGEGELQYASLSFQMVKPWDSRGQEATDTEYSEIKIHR
SMILES,Percent Effect [1] [%],Percent Effect [2] [%],Percent Effect [3] [%],Percent Effect [4] [%],Percent Effect (Trypanosoma cruzi) [%],Percent Effect [5] [%],Percent Effect [6] [%],Percent Effect (Homo sapiens) [%],Percent Effect [7] [%],Percent Effect [8] [%],Percent Effect [9] [%]
CC1CCN(CCNC(=O)c2ccccc2N2CCOCC2)CC1,0.622,11,-2.96,1.48,-1.98,-2.79,24.1,5.31,13.5,16.1,-2.45
COCC1CC2(CCN(C(=O)c3cc(C)oc3C)CC2)CN1C(C)C (configuration not stated),-2.57,0,-9.18,-4.84,2.15,-1.25,9.21,1.95,8.91,15.8,-7
CC(=O)c1cccc(OCCCC(=O)N(C)CCc2ccncc2)c1,-2.19,8.11,-3.93,2.37,3.67,-1.91,16.4,16.1,8.99,17.1,-2.34
CCOC(=O)CNC(=O)N1CCN(c2ncccn2)CC1,-2.75,7.79,-0.383,6.61,4.03,-13.8,9.65,14.3,5.38,13.6,-4.38
COc1cccc(C2CC(=O)Nc3nc(N4CCOCC4)sc32)c1OC (configuration not stated),63.9,42.1,16,0.0251,-0.487,21.3,18.1,-7.88,5.32,10.4,-8.79
Cc1oc(C)c(C(=O)NCc2cccnc2N(C)C)c1C,-1.52,13.2,4.37,-11.8,-3.57,-1.53,5.35,-12.2,1.47,12.2,-9.19
Cc1nc(CN2C(=O)COC3(CCN(Cc4ccco4)CC3)C2C)cs1 (configuration not stated),-3.92,2.74,3.27,2.66,-3.37,-3.19,15.8,2.79,3.12,6.17,-2.61
COc1cccc(CNc2nc(O)cc(C3CC(=O)N(C)C3)n2)c1 (configuration not stated),1.85,12.2,4.37,1.72,-4.35,2.09,16.7,14.9,5.38,-1.3,-11.6
CCN(CC1CCOC1)C(=O)c1ccccc1N1CCOCC1 (configuration not stated),-3.71,23.7,-4.13,-10.1,-3.08,1.8,4.82,12.3,5.42,11.1,-5.45
CC(C)(NCC(=O)NCC(F)(F)F)c1ccc2c(c1)OCCO2,-1.45,13.5,-7.25,1.31,-4.06,17.2,16,5.37,1.48,18.5,-4.3
CC1c2ncc(CN3CCN(C)CC3)n2CCN1Cc1cccnc1 (configuration not stated),-2.48,8,-3.01,1.22,5.41,-51.8,7.35,-9.88,5.21,5,-7.93
Cc1cnn(CC2CN(CCN3CCCC3=O)CCO2)c1 (configuration not stated),-6.18,5.41,-4.61,8.1,8.7,0.744,7.3,-3.36,-3.23,11.1,-4.96
Cc1nc(C)n(CC2CCCCN2CC(=O)Nc2cccnc2)n1 (configuration not stated),-1.75,4.17,-8.52,22,3.98,9.71,8.25,-0.793,5.26,10.3,-2.02
NC(=O)c1cnn2c1NCC(CNCCCOc1ccccc1F)C2 (configuration not stated),-2.54,5.26,0.424,14.6,3.38,-1.15,0.167,2.29,9.31,12.2,-10.9
CCC1CN(c2nnc(C)c(C)c2C#N)CCO1 (configuration not stated),-3.31,2.63,-17.9,-4.88,6.96,1.15,20.7,9.86,0.49,21.9,-13.8
Cc1cccc(CN2CCc3ncnc(N4CCOCC4)c3CC2)n1,-4.12,-5.48,1.75,-1.38,-1.39,3.59,4.2,20.4,-1.04,1.24,-0.552
NC(=O)c1ccc2c(c1)nc1n2CCN(Cc2ccco2)C1,-3.62,21.1,5.96,1.24,3.02,-2.37,9.49,1.88,5.32,5.2,34.5
Cc1cnc(CN(C)CC2CCCN2c2cccnn2)cn1 (configuration not stated),1.21,15.6,-9.07,-13.5,1.27,-5.26,17.1,4.87,6.67,25.9,-25.4
Cc1ccc(CNC(C)c2ccc3[nH]c(=O)[nH]c3c2)s1 (configuration not stated),-3.59,13.5,-7.56,14,5,-5.61,-0.721,14.9,2.46,11.1,-6.23
NC(=O)NCCC(=O)NCc1cccnc1N1CCc2ccccc2C1,-1.28,18.9,-5.95,12.4,6.75,-3.23,4.89,1.04,7.53,23.5,-7.12
COCCN1CCC(NCc2cccc(F)c2)C1 (configuration not stated),-3.31,13,-4.27,0.179,-5.24,-4.27,8.78,32.2,5.83,0,-9.86
CC(C)C(C(=O)N1CCN(c2ccncc2)CC1)n1cncn1 (configuration not stated),-5.41,15.6,-0.644,10.9,6.98,-34.5,11.8,8.3,4.3,13.6,-7.32

# — ChEMBL document CHEMBL3988442, “University of Dundee, Small-Polar-MMV Screening Library” (2021)
